Experimental data from PubChem BioAssay (NCATS).
Results filed as inconclusive are left out. Entries that show only a call come without a potency. Calls of active or inactive are those of the source. The call rests on the fitted dose curve; in most records, active means well fitted inhibition curve with a large enough effect; inconclusive means small, poorly fitted or top-dose-only effect; inactive means no such curve, though single readings can be large or run the other way.

Each molecule was assayed against Tumor susceptibility gene 101 protein (Homo sapiens) (UniProt Q99816) (assay: qHTS Assay for Iinhibitors of HIV-1 Budding by Blocking the Interaction of PTAP/TSG101: Hit Validation (AID 651600; further: nearly all actives have a fitted effect of over 70% in size)). Settings: PTAP peptide/TSG101 UEV interaction, biochemical assay; series mostly up to 57.5 µM.
Tumor susceptibility gene 101 protein (Homo sapiens), sequence (Q99816 whole entry, looked up, the tested form may be a part): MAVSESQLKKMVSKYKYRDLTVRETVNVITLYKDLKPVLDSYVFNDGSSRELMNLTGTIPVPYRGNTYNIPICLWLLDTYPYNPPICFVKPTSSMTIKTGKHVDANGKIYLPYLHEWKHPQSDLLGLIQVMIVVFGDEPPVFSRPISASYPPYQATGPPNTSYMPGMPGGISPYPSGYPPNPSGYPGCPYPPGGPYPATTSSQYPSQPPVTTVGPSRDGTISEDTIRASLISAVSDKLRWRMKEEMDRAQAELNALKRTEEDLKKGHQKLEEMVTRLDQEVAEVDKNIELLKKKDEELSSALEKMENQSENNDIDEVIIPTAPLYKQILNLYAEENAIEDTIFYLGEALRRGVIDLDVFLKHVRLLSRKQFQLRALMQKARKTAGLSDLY
How it was run: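 Displacement of a FITC-labeled PTAP-motif peptide (50 nM) from the Tsg101 binding domain (10 uM) was monitored by fluorescence polarization after a 20 min room-temperature incubation.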
Potency means the concentration at half of the fitted maximal effect.

Compound | Potency
CCN(CC)c1ccc2cc(-c3nc(-c4ccc(OC)cc4)cs3)c(=O)oc2c1 | inactive
O=C(NCc1ccccc1Br)c1cccc2c1C(=O)c1ccc(N3CCC(Cc4ccccc4)CC3)cc1S2(=O)=O | inactive
COc1ccc(C2C(C(=O)c3cccs3)=C(O)C(=O)N2c2nnc(C)s2)cc1OC (stereo not given) | 6.51 µM (active)
Cc1cccc(N=Nc2c(O)[nH]c3ccc(F)cc23)c1 | inactive
Cc1cc(C)n2nc3nc4c(cc3c2n1)CCCC4 | inactive
Fc1ccc(C2=CC(c3ccco3)n3ncnc3N2)cc1 (stereo not given) | inactive
C/C(=N/NC(=O)c1ccncc1)c1cc2ccc(O)cc2oc1=O | 14.6 µM (active)
CSc1nc(-c2cccs2)c(C#N)c(=O)[nH]1 | inactive
O=S(=O)(Nc1cccc(-c2ccc(N3CCCCCC3)nn2)c1)c1cccc(F)c1 | inactive
Cc1nc2nc(-c3cccs3)cn2nc1C | inactive
CCOC(=O)N1CCN(c2nc3ccccc3nc2C(C#N)S(=O)(=O)c2ccc(C)cc2)CC1 (stereo not given) | inactive
CCN(CC)c1ccc2c(-c3ccc(S(=O)(=O)O)cc3S(=O)(=O)[O-])c3ccc(=[N+](CC)CC)cc-3oc2c1 | 11.6 µM (active)
CC(C)c1cc(=O)oc2c3c4c(cc12)CCCN4CCC3 | 5.17 µM (active)
Cc1ccc2nc(-c3ccco3)c(Nc3ccccc3)n2c1 | inactive
CC(=O)Nc1ccc(S(=O)(=O)Nc2nc3n(n2)C(c2ccccc2)C=C(c2ccc(Cl)cc2)N3)cc1 (stereo not given) | inactive
CCOc1ccc(NC(=O)c2ccc3c(c2)CCN3S(C)(=O)=O)cc1 | inactive
CCCn1c(=N)c(S(=O)(=O)c2ccccc2)cc2c(=O)n3cccc(C)c3nc21 | inactive
Nc1cccc(N2C(=O)c3cccc4c(N)ccc(c34)C2=O)c1 | 4.11 µM (active)
Cc1ccccc1-c1ccc(/C=C2/SC(N3CCOCC3)=NC2=O)o1 | inactive
CCOc1ccc(NC(=O)N(C2CCCCC2)C(C)c2ccncc2)cc1 (stereo not given) | inactive

Compound | Potency
CCN(CC)CCCNc1ccc2ncn3c4ccc(O)cc4c(=O)c1c23 | 4.61 µM (active)
Brc1ccc(-c2nc3ccccn3c2Nc2ccc3c(c2)OCCO3)o1 | inactive
NC(=O)c1ccccc1NCC(=O)c1ccc(F)cc1 | inactive
O=C(C1=C(O)C(=O)N(c2nccs2)C1c1ccccc1)c1cc2ccccc2o1 (stereo not given) | 5.17 µM (active)
Cc1ccc(CNC(=O)C2CCCN(S(=O)(=O)c3c(C)[nH]c(=O)[nH]c3=O)C2)cc1 (stereo not given) | inactive
Cn1nc([N+](=O)[O-])c(C(C#N)c2nc3ccccc3n2C)c(Cl)c1=O (stereo not given) | inactive
COc1ccc(OC)c(/C=C(\C#N)c2nc(-c3ccc(F)cc3)cs2)c1 | inactive
COc1cccc2c1C(=O)c1c(O)c3c(c(O)c1C2=O)C[C@](O)(C(C)=O)C[C@H]3O[C@@H]1C[C@@H](N)[C@@H](O)[C@@H](C)O1 | 14.6 µM (active)
CCn1c(/C=C/c2cc[n+](C)cc2)nc2ccccc21 | inactive
CNc1c2cccc(C)c2nc2c(C(=O)NCCN(C)C)cccc12 | 16.3 µM (active)
Cn1c(=O)c2[nH]c(COc3ccccc3)nc2n(C)c1=O | inactive
CN1CC=C2C(C#N)=C(N)C(C#N)(C#N)C(Cc3ccccc3)C2C1 (stereo not given) | inactive
COc1ccccc1N1C(C)=CC(=C(C#N)c2nc3ccccc3s2)C=C1C | 25.9 µM (active)
CC1=CC(=C(C#N)c2nc3ccccc3s2)C=C(C)N1c1ccc(F)cc1F | 13 µM (active)
CC(=O)Nc1ccc(N=Cc2c(O)ccc3ccccc23)cc1 | 29.1 µM (active)
COc1ccc(CCn2c(NN=C(C)C)nc3c2c(=O)[nH]c(=O)n3C)cc1 | inactive
CC1=CC(=C(C#N)c2nc3ccccc3s2)C=C(C)N1c1ccc(F)cc1 | 18.3 µM (active)
Oc1oc(-c2ccccc2)nc1C=Nc1cccc2ccccc12 | inactive
Nc1cnccc1C(=O)O | 20.6 µM (active)
Nc1nnnn1/N=C/c1cc(Cl)cc(Cl)c1O | 18.3 µM (active)
